Data published in PubChem BioAssay AID2391 (Southern Research Specialized Biocontainment Screening …, 2010).
About 410 (0.13%) of roughly 310,000 compounds were called active. Not shown: some 2% with an inconclusive outcome. The rule behind the calls is not given here. Only a sample is shown. Entries with a potency or affinity are not part of this list.

Experiment: RSV antiviral activity via CPE protection, HEp-2 cells, primary 10 µM value included (AID 2391)
Details: RSV-induced CPE inhibition, at 10 µM, hits give high values

Row | Compound | CPE inhibition
1 | CCN1C(=O)[C@H]2[C@@H](c3ccc(C)cc3)N3C(=O)N(c4cccc(Cl)c4)C(=O)[C@@]3(CC(C)C)[C@H]2C1=O | 3.11% (inactive)
2 | N#Cc1ccc(CSc2nnc(-c3cccnc3)n2-c2ccccc2)cc1 | 0.49% (inactive)
3 | Cc1ccc2c(C)c(C(=O)N3CCN(Cc4ccccn4)CC3)oc2c1C | 1.72% (inactive)
4 | Cc1ccc2c(C)c(C(=O)N3CCN(c4cnccn4)CC3)oc2c1C | 16.7% (inactive)
5 | CC(C)N(CCO)Cc1nc(C(c2ccccc2)c2ccccc2)no1 | -0.29% (inactive)
6 | Cc1c(C(=O)NCC2CCCO2)oc2ccc(Br)cc12 (stereo not drawn) | 3.18% (inactive)
7 | O=C(NCc1ccccc1)c1ccc(NC(=O)C2CCCO2)cc1 (stereo not drawn) | 0.29% (inactive)
8 | Cc1ccc(-n2c(SCC(=O)N3CC(=O)Nc4ccccc43)nc3ccccc3c2=O)cc1 | 3.64% (inactive)
9 | O=C1CN(C(=O)CSc2nc3ccccc3c(=O)n2Cc2ccc(F)cc2)c2ccccc2N1 | 16.3% (inactive)
10 | O=C(COC(=O)CNC(=O)c1ccc(Cl)cc1)NC1CCCCCC1 | -0.18% (inactive)
11 | CCOCCCNC(=O)C1CCCN1C(=O)NC1CCCCC1 (stereo not drawn) | 1.83% (inactive)
12 | CCOC(=O)N/N=C(\C)c1cccs1 | -0.75% (inactive)
13 | Nc1ccc(-c2nc3ccccc3o2)cc1 | 2.51% (inactive)
14 | Nc1ccc(-c2nc3ccccc3[nH]2)cc1 | -0.76% (inactive)
15 | Cc1ccc(S(=O)(=O)Nc2ccc3nc(-c4cccn4C)[nH]c3c2)cc1 | 2.21% (inactive)
16 | O=C(Nc1ccc(S(=O)(=O)Nc2nccs2)cc1)C1CCCCC1 | 1.14% (inactive)
17 | O=C(NC(=S)Nc1ccc(S(=O)(=O)Nc2nccs2)cc1)C1CC1 | -0.1% (inactive)
18 | O=C(c1cccc(N2C(=O)C3C4C=CC(C4)C3C2=O)c1)N1CCN(c2ccccc2F)CC1 (stereo not drawn) | 1.69% (inactive)
19 | O=C(c1cccc(N2C(=O)C3C4C=CC(C4)C3C2=O)c1)N1CCN(c2ccccc2)CC1 (stereo not drawn) | 3.62% (inactive)
20 | Cc1ccc(S(=O)(=O)NCCC(=O)NCC(c2ccc(F)cc2)N2CCOCC2)cc1 (stereo not drawn) | -0.75% (inactive)
21 | COc1ccc(CNC(=S)Nc2cccc(OC)c2)cc1 | 0.93% (inactive)
22 | CCOc1cc(S(=O)(=O)N(CC)CC)ccc1Br | 0.38% (inactive)
23 | COc1ccccc1CNC(=O)CN(C)S(=O)(=O)c1ccc(Br)s1 | 3.3% (inactive)
